# Data published in article PMC4336329 (PLoS ONE, 2015).
# Among all 310,000 compounds or so, about 14,000 (4.5%) showed an effect of 50% or more. The effect is printed as a negative number. Shown is part of a subset that was picked to be rich in strong results.
# Biological target: human ether-à-go-go-related gene (hERG) potassium channel (human, UniProt Q12809)
# Experiment: primary screen, population patch clamp on CHO cells stably expressing hERG; higher = less effect of the substance
# 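Also: peak tail current of the secondary pulse compared with the same well before compound.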
# Sequence of human ether-à-go-go-related gene (hERG) potassium channel (Q12809 whole entry, looked up): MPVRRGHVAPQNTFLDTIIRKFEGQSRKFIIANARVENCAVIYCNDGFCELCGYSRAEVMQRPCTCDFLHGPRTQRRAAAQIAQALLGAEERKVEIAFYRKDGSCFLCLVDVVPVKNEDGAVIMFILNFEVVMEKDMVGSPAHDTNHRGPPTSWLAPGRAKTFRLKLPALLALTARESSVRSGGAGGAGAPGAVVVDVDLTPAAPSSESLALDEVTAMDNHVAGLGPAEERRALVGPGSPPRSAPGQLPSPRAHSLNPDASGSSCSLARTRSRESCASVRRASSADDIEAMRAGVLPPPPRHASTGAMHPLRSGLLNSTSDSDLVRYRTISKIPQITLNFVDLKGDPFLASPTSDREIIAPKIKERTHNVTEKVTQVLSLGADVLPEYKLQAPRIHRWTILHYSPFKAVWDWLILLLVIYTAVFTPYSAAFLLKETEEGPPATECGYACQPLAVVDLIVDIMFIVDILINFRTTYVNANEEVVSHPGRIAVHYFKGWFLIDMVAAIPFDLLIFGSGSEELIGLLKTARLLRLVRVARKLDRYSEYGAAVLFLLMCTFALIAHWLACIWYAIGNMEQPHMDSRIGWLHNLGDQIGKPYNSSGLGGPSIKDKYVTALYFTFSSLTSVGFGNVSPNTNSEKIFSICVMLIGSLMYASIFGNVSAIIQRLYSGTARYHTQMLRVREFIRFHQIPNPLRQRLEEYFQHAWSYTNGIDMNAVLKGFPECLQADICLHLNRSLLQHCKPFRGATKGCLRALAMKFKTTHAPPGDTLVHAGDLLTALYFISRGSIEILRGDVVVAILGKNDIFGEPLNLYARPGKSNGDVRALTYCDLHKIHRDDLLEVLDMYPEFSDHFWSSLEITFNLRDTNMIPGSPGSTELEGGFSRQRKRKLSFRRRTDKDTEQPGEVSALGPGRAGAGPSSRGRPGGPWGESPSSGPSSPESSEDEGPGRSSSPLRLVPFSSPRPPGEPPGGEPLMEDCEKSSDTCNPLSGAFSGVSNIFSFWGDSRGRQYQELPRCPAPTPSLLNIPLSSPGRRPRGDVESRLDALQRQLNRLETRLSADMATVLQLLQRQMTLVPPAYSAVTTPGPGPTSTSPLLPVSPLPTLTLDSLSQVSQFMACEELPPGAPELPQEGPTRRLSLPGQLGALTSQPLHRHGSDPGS
row,SMILES,"hERG current change (%, negative = inhibition) at 10uM [%]"
1,Cc1cccc(CN2CCC(CNC(=O)Nc3ccc(F)c(Cl)c3)CC2)c1,-74.9
2,O=C(N/N=C/c1cn(-c2ccccc2)nc1-c1ccc(F)cc1)c1ccc(Br)o1,27.7
3,Cc1ccc(S(=O)(=O)NC(=NC2CCCCC2)c2ccc(F)cc2)cc1,-4.09
4,N#CCO/N=C(\c1ccccc1)c1ccncc1,18.1
5,COC(=O)c1[nH]c2ccccc2c1NC(=O)CN1CCCCCC1,-21.5
6,CCN(Cc1ccccc1)C(=O)CN1C(=O)COc2ccc(S(=O)(=O)NC3CCCC3)cc21,-54.2
7,COc1cc(-c2nnc3n(CCc4ccccc4)c(=O)c4ccccc4n23)cc(OC)c1OC,-19.7
8,N#Cc1ccc(N2CCOCC2)c([N+](=O)[O-])c1,-21.7
9,COc1ccc(NC(=O)N2CCN(S(C)(=O)=O)CC2)cc1OC,-0.713
10,CC(=O)Nc1ccc(NC(=O)Cn2c(CC(=O)N3CCCC3)nc3ccccc32)cc1,9
11,Cc1ccc(S(=O)(=O)N2CCC(C(=O)NCCc3ccccc3)CC2)cc1,-0.42
12,O=C(Nc1ccc2nc3ccccc3nc2c1)c1ccc(Br)cc1,17.9
13,O=S1(=O)CCC(N=Nc2c(O)n(Cc3ccccc3)c3ccccc23)C1 (stereo not drawn),-25.1
14,O=C1CSC(c2ccccc2[N+](=O)[O-])N1CCc1ccccc1 (stereo not drawn),-41
15,Cc1ccc(CCC(=O)Nc2ccc([N+](=O)[O-])cc2)o1,0.967
16,Cn1c(=O)c2c(nc(CN3CCc4ccccc4C3)n2Cc2cccc(Cl)c2)n(C)c1=O,-53.9
17,COc1ccc(S(=O)(=O)c2c(O)c3ccc(C(=O)Nc4ccccc4F)cc3[nH]c2=O)cc1,-0.579
18,O=C1c2ccc(Cl)cc2S(=O)(=O)c2cccc(C(=O)N3CCN(c4ccc(Cl)cn4)CC3)c21,-39.9
19,CCOC(=O)CNc1nc(Cl)nc(Nc2ccc(OC)cc2OC)n1,19.2
20,CN=C1SC(C(=O)O)CC(=O)N1C (stereo not drawn),19.1
21,Cc1nc(C(=O)Nc2ccccc2Cl)cc2c1[nH]c1ccccc12,0.837
22,COC(=O)c1ccc(C(c2c(N)n(CC(C)C)c(=O)[nH]c2=O)N2CCN(c3ccccc3)CC2)cc1 (stereo not drawn),-8.97
23,Cc1ccc(S(=O)(=O)N(C)C)cc1NC(=O)COC(=O)CC1CCCC1,-74.2

row,SMILES,"hERG current change (%, negative = inhibition) at 10uM [%]"
1,COc1cc(OC)c(OC)cc1CN1CCN(Cc2ccc(SC)cc2)CC1.O=C(O)C(=O)O,-61.5
2,O=C(NCCN1CCOCC1)c1ccc2c(c1)N(Cc1ccc(F)cc1)C(=O)c1ccccc1S2(=O)=O,0.647
3,Cc1ccc(C)c(OCc2cc(C(=O)N3CCN(c4cnccn4)CC3)no2)c1,-81.7
4,Nc1cc2c(cc1[N+](=O)[O-])OCCOCCOCCO2,0.413
5,CCOc1ccccc1CN1CCN(Cc2csc(C(C)=O)c2)CC1CCO (stereo not drawn),-44.5
6,COCCCN=Cc1c(C)[nH]n(-c2ccc(Br)cc2Br)c1=O,20.4
7,O=C(COC(=O)Cn1cnc2ccccc21)Nc1cc(S(=O)(=O)N2CCOCC2)ccc1Cl,-0.439
8,S=C(Nc1ccccc1)Nc1ccc(OCc2ccccc2)cc1,-0.702
9,COc1ccc(C(c2nnnn2C2CCCCC2)N2CCN(c3ccccc3F)CC2)cc1 (stereo not drawn),12.8
10,COc1ccc(/C=C(/NC(=O)c2ccccc2)C(=O)NCCN2CCOCC2)cc1OC,11.6
11,COc1ccc2cc1Oc1ccc(cc1)C[C@H]1c3cc(c(OC)cc3CCN1C)Oc1c(O)c(OC)cc3c1[C@H](C2)N(C)CC3,-47.7
12,CCOc1ccc(C)cc1S(=O)(=O)n1ccc(C)n1,4.82
13,CCSc1nc2cc(OC)c(OC)cc2c(=O)n1CC,-2.16
14,CCCCNC(=O)C1CCC(CNS(=O)(=O)c2c(C)cc(C)cc2C)CC1 (stereo not drawn),3.09
15,OCCC1CN(Cc2cccn2-c2cccnc2)CCN1C1CCCCC1 (stereo not drawn),-28.1
16,COc1cc(NC(=O)c2cc3ccccc3o2)c(OC)cc1Cl,16.3
17,CSc1cccc(NC(=S)NCCCO)c1,-4.03
18,CCOc1ccccc1NC(=O)Cc1cccs1,3.18
19,CCOC(=O)C1(Cc2cccc(F)c2)CCN(Cc2cnn(CC)c2C)CC1,-16.6
20,COc1cccc(-c2nn(-c3ccc(F)cc3)cc2C(=O)NCC2CCCO2)c1 (stereo not drawn),-49.7
21,Cc1nc2c(-c3ccc(F)cc3)c(C)nn2c(C)c1CCC(=O)NCc1ccco1,-19.9
22,CC(C)CCN1CCN(Cc2cccc(C(F)(F)F)c2)CC1CCO (stereo not drawn),-55.1
